Several values for one entry are separate records, joined by “and”; a condition that tells them apart may be missing. Identical values can stand only once. Inconclusive results are not listed. Entries that show only a call come without a potency. Activity calls are given as the source filed them. Calls come from the whole dose curve; as a rule, active = well fitted curve in the direction sought with a large enough effect; inconclusive = small, poorly fitted or top-dose-only effect, or another doubt; inactive = no such curve, though single readings can be large; an effect the other way counts as inactive or inconclusive.
target: N-terminal Xaa-Pro-Lys N-methyltransferase 1 (Homo sapiens) (UniProt Q9BV86); experiment: Confirmatory qHTS for Inhibitors of N-terminal methyltransferase 1 (NTMT1): MTaseGlo Assay (AID 1645874); settings: NTMT1 enzyme, MTase-Glo SAH luminescence; series mostly up to 100 µM; note: nearly all actives have a fitted effect of over 65% in size
Outline: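 Inhibition was derived from luminescence after SAH-to-ATP conversion, scaled between no-enzyme and DMSO wells, then fitted by 4-parameter Hill. Conditions: 125 nM NTMT1, 100 uM SAM, 1 uM SPKRIA, 30 min RT.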
Potency is the fitted concentration of half-maximal effect.

Sequence of N-terminal Xaa-Pro-Lys N-methyltransferase 1 (Homo sapiens) (Q9BV86 whole entry, looked up): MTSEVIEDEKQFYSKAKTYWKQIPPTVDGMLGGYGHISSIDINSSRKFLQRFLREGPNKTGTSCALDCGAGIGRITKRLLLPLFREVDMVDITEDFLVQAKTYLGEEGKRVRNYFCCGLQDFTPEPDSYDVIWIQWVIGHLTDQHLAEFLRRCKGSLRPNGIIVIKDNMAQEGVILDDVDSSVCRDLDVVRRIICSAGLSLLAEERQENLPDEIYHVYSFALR

Row | Structure (SMILES) | Potency
1 | Clc1ccc(Nc2nnc(Cc3ccncc3)c3ccccc23)cc1 | inactive
2 | Nc1ncnc2nc(-c3ccc(N4CCOCC4)nc3)cc(-c3cccc(Br)c3)c12 | 0.515 µM (active)
3 | OCCn1cc(-c2cnc3nnn(Cc4ccc5ncccc5c4)c3n2)cn1 | inactive
4 | COc1cc2c(cc1OC)CN(CCc1ccc(NC(=O)c3cccc4c(=O)c5cccc(OC)c5[nH]c34)cc1)CC2 | 35.5 µM (active)

system: not listed separately; experiment: Primary qHTS for inhibitors of nuclear receptor binding SET domain protein 2 (NSD2) in an isogenic RCH-ACV NSD2 p.E1099K mutant (9B) (AID 1645876); settings: RCH-ACV NSD2 E1099K (9B) viability, CellTiter-Glo, 72 h; series mostly up to 44.9 µM; note: nearly all actives have a fitted effect of over 70% in size

Row | Structure (SMILES) | Potency
5 | CCc1ccc(CCOc2ccc(CC3SC(=O)NC3=O)cc2)nc1 (stereo not given) | inactive
6 | CC(C)(C)OC(=O)CN(Cc1ccc(Cl)cc1)Cc1ccc([N+](=O)[O-])s1 | inactive
7 | Clc1ccc(Nc2nnc(Cc3ccncc3)c3ccccc23)cc1 | 15 µM (active) and 9.34 µM (active)
8 | CCC(C)n1ncn(-c2ccc(N3CCN(c4ccc(OC[C@H]5CO[C@](Cn6cncn6)(c6ccc(Cl)cc6Cl)O5)cc4)CC3)cc2)c1=O (stereo not given in full) | 0.502 µM (active)
9 | C[C@H](NC(=O)Cc1cc(F)cc(F)c1)C(=O)N[C@@H]1C(=O)N(C)c2ccccc2-c2ccccc21 | inactive
10 | Nc1nc2c(ncn2COCCO)c(=O)[nH]1 | inactive
11 | Cc1cc([C@@H](C)Nc2ccccc2C(=O)O)c2nc(N3CCOCC3)cc(=O)n2c1 | 2.24 µM (active) and 1.86 µM (active)
12 | CS(=O)(=O)c1ccc(C(=O)Nc2ccc(Cl)c(-c3ccccn3)c2)c(Cl)c1 | inactive
13 | CCOc1ccn(-c2ccc(F)cc2)c(=O)c1C(=O)Nc1ccc(Oc2ccnc(N)c2Cl)c(F)c1 | 7.28 µM (active) and 11.8 µM (active)
14 | COCCNCCCn1c(C(=O)CF)c(-c2ccc(C)cc2)c2c(N)ncnc21 | 18.6 µM (active)
15 | O=NN(CCCl)C(=O)NCCCl | inactive
16 | Cc1ccc(N(CC2=NCCN2)c2cccc(O)c2)cc1 | inactive
17 | Cc1cnc(NC(=O)C2=C(O)c3ccccc3S(=O)(=O)N2C)s1 | inactive
18 | C/C(=C\C(=O)Nc1ccccc1C(=O)O)c1ccc2ccccc2c1 | 20.9 µM (active)
19 | CN(C)c1ccc(C2Nc3ccc4ccccc4c3C3=C2C(=O)CC(C)(C)C3)cc1Br (stereo not given) | inactive
20 | O=C1CCC(N2C(=O)c3ccccc3C2=O)C(=O)N1 (stereo not given) | inactive
21 | OCCn1cc(-c2cnc3nnn(Cc4ccc5ncccc5c4)c3n2)cn1 | inactive

Row | Structure (SMILES) | Potency
22 | COc1cc2c(cc1OC)CN(CCc1ccc(NC(=O)c3cccc4c(=O)c5cccc(OC)c5[nH]c34)cc1)CC2 | inactive
23 | O=C(c1cc(Cc2n[nH]c(=O)c3ccccc23)ccc1F)N1CCN(C(=O)C2CC2)CC1 | 6.61 µM (active)
24 | c1ccc([C@H]2CN3CCSC3=N2)cc1 | inactive
25 | NC(=O)c1ccc(-c2nc(-c3ccc4c(c3)OCCO4)c(-c3ccccn3)[nH]2)cc1 | inactive
26 | O=c1[nH]cnc2[nH]ncc12 | inactive
27 | COc1cccc2cc(-c3nc(C4CCC(C(=O)O)CC4)n4ncnc(N)c34)[nH]c12 (stereo not given) | 5.9 µM (active) and 731 nM (active)
28 | O=C1CCc2cc(OCCCCc3nnnn3C3CCCCC3)ccc2N1 | inactive
29 | O=C(NOC[C@H](O)CO)c1ccc(F)c(F)c1Nc1ccc(I)cc1F | inactive
30 | CCN(c1ccccc1)c1cc(NC)[n+](C)c(C)n1 | inactive
31 | O=C(C1CC1)N1CC[C@@H](Cn2c(-c3ccc(-c4ccc5occc5c4)cc3)nc3cnccc32)C1 | 18.6 µM (active)
32 | C1COC(NC(C2CC2)C2CC2)=N1 | inactive
33 | Cc1cc(Nc2nc(N[C@@H](C)c3ncc(F)cn3)ncc2Cl)n[nH]1 | 2.05 µM (active) and 2.95 µM (active)
34 | O=C(Nc1ccc(F)c(C(F)(F)F)c1)Nc1nnc(-c2ccncc2)s1 | inactive
35 | CCC(C)(C)C(=O)O[C@H]1C[C@@H](C)C=C2C=C[C@H](C)[C@H](CC[C@@H]3C[C@@H](O)CC(=O)O3)[C@H]21 | 8.33 µM (active)
36 | NNCCc1ccccc1 | inactive
37 | Cc1cc2c(F)c(Oc3ncnn4cc(OC[C@@H](C)O)c(C)c34)ccc2[nH]1 | 2.63 µM (active)

system: not listed separately; experiment: Primary qHTS for inhibitors of nuclear receptor binding SET domain protein 2 (NSD2) in an RCH-ACV wild type WT cells (2C) (AID 1645877); settings: RCH-ACV (leukaemia line) NSD2 WT (2C) viability, CellTiter-Glo, 72 h; series mostly up to 44.9 µM; note: nearly all actives have a fitted effect of over 70% in size

Row | Structure (SMILES) | Potency
38 | Nc1ncnc2nc(-c3ccc(N4CCOCC4)nc3)cc(-c3cccc(Br)c3)c12 | 20.9 µM (active)
39 | OCCn1cc(-c2cnc3nnn(Cc4ccc5ncccc5c4)c3n2)cn1 | inactive
40 | COc1cc2c(cc1OC)CN(CCc1ccc(NC(=O)c3cccc4c(=O)c5cccc(OC)c5[nH]c34)cc1)CC2 | inactive
